Measurements published in PubChem BioAssay (NCI).
The panel holds about 79,000 compounds, 15% with a hit somewhere; the sample as a whole holds those more often. Active and inactive are the calls of the source. Rule as the data show it: active = growth inhibition above about 70%; inactive = the rest.

Assays:
[1] = NCI Yeast Anticancer Drug Screen. Data for the rad52 strain (AID 147);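 also: 0% = growth of vehicle-treated control cultures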; settings: S. cerevisiae rad52 mutant growth inhibition, stronger effect = higher value
Summary of the method: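 Vehicle-treated cultures served as the reference for growth inhibition of compound-exposed yeast bearing a DNA repair mutation.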

[2] = NCI Yeast Anticancer Drug Screen. Data for the rad50EPP+ strain (AID 151);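 also: 0% = growth of vehicle-treated control cultures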; settings: S. cerevisiae rad50 mutant strain, stronger effect = higher value
Summary of the method: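 In this screen, rad50EPP+ yeast were exposed to compounds. Growth inhibition was scored against vehicle-treated controls.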

[3] = NCI Yeast Anticancer Drug Screen. Data for the mgt1 strain (AID 153); settings: S. cerevisiae mgt1 mutant growth inhibition, stronger effect = higher value
Summary of the method: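 mgt1 strain exposed; growth vs vehicle control recorded as inhibition.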

[4] = NCI Yeast Anticancer Drug Screen. Data for the rad50 strain (AID 155);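 also: 0% = growth of vehicle-only cultures of the same strain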; settings: S. cerevisiae rad50 strain growth inhibition, stronger effect = higher value
Summary of the method: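 Yeast carrying a defined DNA repair defect were exposed to test compounds, and growth was compared with vehicle-treated controls to give percent inhibition.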

[5] = NCI Yeast Anticancer Drug Screen. Data for the mec2-1 strain (AID 157); settings: S. cerevisiae mec2-1 strain, stronger effect = higher value
Summary of the method: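 Vehicle-treated cultures served as reference for growth inhibition of compound-exposed mec2-1 yeast.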

[6] = NCI Yeast Anticancer Drug Screen. Data for the rad14 strain (AID 159);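 also: 0% = growth of vehicle-treated control cultures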; settings: S. cerevisiae rad14 strain growth inhibition, stronger effect = higher value
Summary of the method: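 Yeast cells carrying a defined DNA-repair defect were exposed to compounds, and growth inhibition was calculated relative to vehicle-treated control cultures.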

[7] = NCI Yeast Anticancer Drug Screen. Data for the sgs1 mgt1 strain (AID 161);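 also: 0% = growth of cultures given vehicle only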; settings: S. cerevisiae sgs1 mgt1 strain, stronger effect = higher value
Summary of the method: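 Mutant yeast exposed to compound; growth scored against vehicle-only wells.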

[8] = NCI Yeast Anticancer Drug Screen. Data for the CLN2oe strain (AID 163);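 also: 0% = growth of vehicle-only control cultures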; settings: S. cerevisiae CLN2oe strain, stronger effect = higher value
Summary of the method: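 Inhibition relative to vehicle-treated yeast is reported. Cells: strain with genetic alteration in cell-cycle control, grown with compound.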

[9] = NCI Yeast Anticancer Drug Screen. Data for the cln2 rad14 strain (AID 165);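 also: 0% = growth equal to vehicle treated cultures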; settings: S. cerevisiae cln2 rad14 strain, stronger effect = higher value
Summary of the method: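 Each compound was tested on cln2 rad14 yeast. Inhibition of growth was calculated against vehicle-exposed controls.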

[10] = NCI Yeast Anticancer Drug Screen. Data for the bub3 strain (AID 167); settings: S. cerevisiae bub3 mutant strain, stronger effect = higher value
Summary of the method: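 Compounds were applied to a genetically altered yeast strain carrying a cell-cycle control defect. Growth inhibition was scored against vehicle-treated controls.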

[11] = NCI Yeast Anticancer Drug Screen. Data for the wt2 strain (AID 169);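 also: 0% = growth of vehicle-treated yeast cultures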; settings: S. cerevisiae wt2 strain growth inhibition, stronger effect = higher value
Summary of the method: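 Inhibition of yeast growth was determined after compound treatment, normalised to controls receiving only vehicle.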

[12] = NCI Yeast Anticancer Drug Screen. Data for the mlh1 strain (AID 171);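 also: 0% = growth of vehicle-treated control cultures of the same strain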; settings: S. cerevisiae mlh1 strain growth inhibition, stronger effect = higher value
Summary of the method: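 Vehicle-normalised growth inhibition of a repair- or checkpoint-altered yeast strain following compound treatment.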

[13] = NCI Yeast Anticancer Drug Screen. Data for the sgs1 strain (AID 173);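 also: 0% = growth of vehicle-only control cultures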; settings: S. cerevisiae sgs1 mutant, stronger effect = higher value
Summary of the method: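 Screen format: yeast with repair or checkpoint alterations, compound exposure, growth read relative to vehicle.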

[14] = NCI Yeast Anticancer Drug Screen. Data for the mlh1 rad18 strain (AID 175); settings: S. cerevisiae mlh1 rad18 strain growth inhibition, stronger effect = higher value
Summary of the method: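 Vehicle-treated cultures served as the reference for growth inhibition in a yeast strain carrying DNA damage repair alterations exposed to each compound.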

[15] = NCI Yeast Anticancer Drug Screen. Data for the wt1 strain (AID 149);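 also: 0% = growth of vehicle-treated wt1 cultures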; settings: S. cerevisiae wt1 strain (SPY 50644) growth inhibition, stronger effect = higher value
Summary of the method: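 Yeast wt1 strain exposed to compounds; growth inhibition measured relative to vehicle-treated controls.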

[16] = at 5.0 µM (retest, dose inferred, filed as 0.5)
[17] = at 50.0 µM (retest, dose inferred, filed as 5.0)

Measured: growth inhibition

O=C1Nc2ccc(Br)cc2C1=Nc1cccnc1
active: [10]; [17] 94% | [10]; at 50.0 µM 86.6% | [10]; at 100.0 µM 82%
inactive: [1]; at 1.2 µM -23% | [1]; at 3.7 µM -36% | [1]; at 11.0 µM -40% | [1]; at 33.0 µM -32% | [1]; at 100.0 µM -40% | [2]; at 1.2 µM 3% | [2]; at 3.7 µM -9% | [2]; at 11.0 µM -8% | [2]; at 33.0 µM -3% | [2]; at 100.0 µM 16% | [3]; at 1.2 µM -33% | [3]; at 3.7 µM -27% | [3]; at 11.0 µM -36% | [3]; at 33.0 µM -19% | [3]; at 100.0 µM -14% | [4]; at 1.2 µM -41% | [4]; at 3.7 µM -42% | [4]; [16] 52% | [4]; at 11.0 µM -36% | [4]; at 33.0 µM -25% | [4]; [17] 49% | [4]; at 50.0 µM 31.9% | [4]; at 100.0 µM -13% | [5]; at 1.2 µM -54% | [5]; at 3.7 µM -51% | [5]; [16] 47% | [5]; at 11.0 µM -41% | [5]; at 33.0 µM -31% | [5]; [17] 53% | [5]; at 50.0 µM 39.2% | [5]; at 100.0 µM -12% | [6]; at 1.2 µM -55% | [6]; at 3.7 µM -61% | [6]; at 11.0 µM -60% | [6]; at 33.0 µM -48% | [6]; at 100.0 µM -47% | [7]; [16] -3% | [7]; [17] 32% | [7]; at 50.0 µM 37.5% | [8]; at 1.2 µM -5% | [8]; at 3.7 µM 3% | [8]; at 11.0 µM -18% | [8]; at 33.0 µM -8% | [8]; at 100.0 µM 1% | [9]; [16] 32% | [9]; [17] 27% | [9]; at 50.0 µM 10.4% | [10]; at 1.2 µM -53% | [10]; at 3.7 µM -47% | [10]; [16] 33% | [10]; at 11.0 µM -38% | [10]; at 33.0 µM 10% | [11]; at 1.2 µM -21% | [11]; at 3.7 µM -24% | [11]; at 11.0 µM -20% | [11]; at 33.0 µM -30% | [11]; at 100.0 µM -27% | [12]; at 1.2 µM -25% | [12]; at 3.7 µM -15% | [12]; at 11.0 µM -42% | [12]; at 33.0 µM -39% | [12]; at 100.0 µM -31% | [13]; at 1.2 µM -32% | [13]; at 3.7 µM -41% | [13]; at 11.0 µM -21% | [13]; at 33.0 µM -29% | [13]; at 100.0 µM -18% | [14]; [16] 31% | [14]; [17] 46% | [14]; at 50.0 µM 35.4%

CCOC(=S)SSSC(=S)OCC
active: [1]; at 11.0 µM 70% | [1]; at 33.0 µM 97% | [1]; at 100.0 µM 99% | [15]; at 33.0 µM 88% | [15]; at 100.0 µM 99% | [3]; at 33.0 µM 96% | [4]; at 11.0 µM 76% | [4]; at 33.0 µM 99% | [4]; [17] 99% | [4]; at 100.0 µM 99% | [5]; [16] 87% | [5]; at 33.0 µM 91% | [5]; [17] 100% | [5]; at 100.0 µM 99% | [6]; at 33.0 µM 96% | [6]; at 100.0 µM 99% | [7]; [17] 99% | [8]; at 100.0 µM 95% | [9]; [17] 92% | [10]; at 33.0 µM 95% | [10]; [17] 99% | [10]; at 100.0 µM 99% | [11]; at 33.0 µM 95% | [11]; at 100.0 µM 99% | [12]; at 33.0 µM 95% | [12]; at 100.0 µM 99% | [13]; at 33.0 µM 98% | [13]; at 100.0 µM 99% | [14]; [17] 99%
inactive: [1]; at 1.2 µM 4% | [1]; at 3.7 µM 17% | [15]; at 1.2 µM -3% | [15]; at 3.7 µM 3% | [15]; at 11.0 µM 31% | [3]; at 1.2 µM -1% | [3]; at 3.7 µM 6% | [3]; at 11.0 µM 31% | [3]; at 100.0 µM 56% | [4]; at 1.2 µM 7% | [4]; at 3.7 µM 19% | [4]; [16] 43% | [4]; at 50.0 µM 29.6% | [5]; at 1.2 µM -6% | [5]; at 3.7 µM -5% | [5]; at 11.0 µM 20% | [5]; at 50.0 µM 19.4% | [6]; at 1.2 µM 0% | [6]; at 3.7 µM 5% | [6]; at 11.0 µM 40% | [7]; [16] 9% | [7]; at 50.0 µM 41.2% | [8]; at 1.2 µM -2% | [8]; at 3.7 µM -1% | [8]; at 11.0 µM 18% | [8]; at 33.0 µM 57% | [9]; [16] 1% | [9]; at 50.0 µM -2.7% | [10]; at 1.2 µM -5% | [10]; at 3.7 µM -4% | [10]; [16] -3% | [10]; at 11.0 µM 36% | [10]; at 50.0 µM 50.4% | [11]; at 1.2 µM -1% | [11]; at 3.7 µM 0% | [11]; at 11.0 µM 33% | [12]; at 1.2 µM 3% | [12]; at 3.7 µM 7% | [12]; at 11.0 µM 41% | [13]; at 1.2 µM 0% | [13]; at 3.7 µM 9% | [13]; at 11.0 µM 56% | [14]; [16] 55% | [14]; at 50.0 µM 27.2%

O=C(Cc1ccccc1)NNc1nc(NNC(=O)c2ccncc2)nc(Nc2ccc(Cl)cc2)n1
inactive: [1]; at 1.2 µM 16% | [1]; at 3.7 µM 6% | [1]; at 11.0 µM 16% | [1]; at 33.0 µM 14% | [1]; at 100.0 µM 17% | [15]; at 1.2 µM -52% | [15]; at 3.7 µM -3% | [15]; at 11.0 µM 0% | [15]; at 33.0 µM -1% | [15]; at 100.0 µM -1% | [3]; at 1.2 µM 1% | [3]; at 3.7 µM 3% | [3]; at 11.0 µM 5% | [3]; at 33.0 µM 3% | [3]; at 100.0 µM -1% | [4]; at 1.2 µM -1% | [4]; at 3.7 µM 0% | [4]; [16] 3% | [4]; at 11.0 µM 0% | [4]; at 33.0 µM -1% | [4]; [17] 38% | [4]; at 50.0 µM 39.2% | [4]; at 100.0 µM 1% | [5]; at 1.2 µM -3% | [5]; at 3.7 µM -5% | [5]; [16] 6% | [5]; at 11.0 µM -1% | [5]; at 33.0 µM 4% | [5]; [17] 22% | [5]; at 50.0 µM 48.2% | [5]; at 100.0 µM -3% | [6]; at 1.2 µM 0% | [6]; at 3.7 µM 4% | [6]; at 11.0 µM 3% | [6]; at 33.0 µM 0% | [6]; at 100.0 µM 2% | [7]; [16] 1% | [7]; [17] 12% | [7]; at 50.0 µM 55.3% | [8]; at 1.2 µM -14% | [8]; at 3.7 µM -9% | [8]; at 11.0 µM -13% | [8]; at 33.0 µM -20% | [8]; at 100.0 µM -24% | [9]; [16] -21% | [9]; [17] 45% | [9]; at 50.0 µM 10.1% | [10]; at 1.2 µM -3% | [10]; at 3.7 µM -5% | [10]; [16] -7% | [10]; at 11.0 µM -4% | [10]; at 33.0 µM -6% | [10]; at 50.0 µM 31.8% | [10]; at 100.0 µM -7% | [11]; at 1.2 µM -4% | [11]; at 3.7 µM 2% | [11]; at 11.0 µM 4% | [11]; at 33.0 µM -1% | [11]; at 100.0 µM -2%
active: [10]; [17] 98%
